In PubChem BioAssay (EPA / NIEHS):
Records with an inconclusive call do not appear. The source made the active and inactive calls. How the source made its calls: active means hit-call score of the fitted dose curve at least 0.9, where 1 is the maximum; inconclusive means response in the unintended direction; inactive means score below 0.9.

Assays:
[1] = molecular target: human Serotonin, 5-Hydroxytryptamine Receptor 7 (5HT7), HTR7 (gene 3363) (UniProt P34969); assay: NVS_GPCR_h5HT7: NovaScreen (NVS) G Protein-Coupled Receptor Assay for human Serotonin, 5-Hydroxytryptamine Receptor 7 (5HT7) (AID 2283255);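 further: hits reduce specific radioligand binding relative to DMSO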
In short: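 Radioligand displacement on membranes from CHO cells expressing human 5HT7, 1 h incubation, filter-based scintillation counting. Primary screen used a single 25 uM concentration in duplicate; actives were followed up in concentration series.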

[2] = molecular target: human Neuropeptide Receptor Y1 (NPY1), NPY1R (gene 4886) (UniProt P25929); assay: NVS_GPCR_hNPY1: NovaScreen (NVS) G Protein-Coupled Receptor Assay for human Neuropeptide Receptor Y1 (NPY1) (AID 2283276)
Experimental: NVS_GPCR_hNPY1 is a biochemical, single-readout assay that uses extracted gene-proteins from SK-N-MC in a cell-free assay. Measurements were taken 1 hour after chemical dosing in a 96-well plate.NVS_GPCR_hNPY1 is one of one assay component(s) measured or calculated from the NVS_GPCR_hNPY1 assay. It is designed to make measurements of radioligand binding, a form of binding reporter, as detected with scintillation counting signals by Filter-based radiodetection technology.Data from the assay component NVS_GPCR_hNPY1 was analyzed into 1 assay endpoint. This assay endpoint, NVS_GPCR_hNPY1, was analyzed in the positive analysis fitting direction relative to DMSO as the negative control and baseline of activity. […] Furthermore, this assay endpoint can be referred to as a primary readout, because the performed assay has only produced 1 assay endpoint. […]
Binding assays used specific radioligands (tritiated, iodinated) with non-radioactive competitive displacement ligands in agonist or antagonist protocols (as indicated) and various reference compounds and inhibitors to titrate specific binding to receptors and transporters. Most enzyme assays (CYPs, kinases, phosphatases, proteases, HDACs) used recombinant protein and specific substrates (fluorescence mostly, some colorimetric and radioactive) and inhibitors, followed by a biochemical separation of substrate and product. […]

[3] = tested on: 5-hydroxytryptamine receptor 2C (pig); assay: NVS_GPCR_p5HT2C: NovaScreen (NVS) G Protein-Coupled Receptor Assay for pig Serotonin, 5-Hydroxytryptamine Receptor 2C (5HT2C) (AID 2283288)
In short: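 Pig choroid plexus membranes; radioligand competitive binding, filter-based scintillation counting, read 1 h after dosing. Primary screen in duplicate at 25 uM; actives then run as concentration series; loss of signal versus DMSO baseline.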

human Neuropeptide Receptor Y1 (NPY1), NPY1R (gene 4886), sequence (P25929 whole entry, looked up): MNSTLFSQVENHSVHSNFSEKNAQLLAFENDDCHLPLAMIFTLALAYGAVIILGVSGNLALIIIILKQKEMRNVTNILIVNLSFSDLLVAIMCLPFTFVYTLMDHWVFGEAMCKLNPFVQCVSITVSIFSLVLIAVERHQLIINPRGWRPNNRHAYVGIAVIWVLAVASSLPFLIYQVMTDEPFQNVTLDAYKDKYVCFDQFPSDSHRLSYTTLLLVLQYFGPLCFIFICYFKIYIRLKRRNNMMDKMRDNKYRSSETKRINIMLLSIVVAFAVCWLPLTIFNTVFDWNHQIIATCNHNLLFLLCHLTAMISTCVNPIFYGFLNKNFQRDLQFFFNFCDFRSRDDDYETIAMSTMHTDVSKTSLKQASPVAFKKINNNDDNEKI
human Serotonin, 5-Hydroxytryptamine Receptor 7 (5HT7), HTR7 (gene 3363), sequence (P34969 whole entry, looked up): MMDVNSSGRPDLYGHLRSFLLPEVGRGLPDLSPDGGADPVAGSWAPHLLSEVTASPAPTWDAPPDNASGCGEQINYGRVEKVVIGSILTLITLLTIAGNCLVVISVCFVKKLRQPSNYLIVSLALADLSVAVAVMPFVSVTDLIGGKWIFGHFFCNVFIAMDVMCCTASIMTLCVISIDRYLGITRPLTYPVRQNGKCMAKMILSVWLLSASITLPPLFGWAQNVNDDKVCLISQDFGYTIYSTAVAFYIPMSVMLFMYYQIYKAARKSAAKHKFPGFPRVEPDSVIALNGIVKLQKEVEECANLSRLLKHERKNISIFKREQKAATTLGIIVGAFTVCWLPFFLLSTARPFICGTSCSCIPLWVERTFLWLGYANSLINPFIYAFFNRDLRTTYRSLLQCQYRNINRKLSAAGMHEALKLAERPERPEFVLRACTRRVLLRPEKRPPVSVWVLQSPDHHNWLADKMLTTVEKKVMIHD

| SMILES | outcome [1] | outcome [2] | outcome [3] |
| --- | --- | --- | --- |
| C1CNCCN1 | inactive | inactive |  |
| Cc1ccc([N+](=O)[O-])cc1N |  |  | inactive |
